Measurements published in PubChem BioAssay (EPA / NIEHS).
Calls of active or inactive are those of the source. Rule for the calls: active = hit-call score of the fitted dose curve at least 0.9, where 1 is the maximum; inactive = score below 0.9.

Tests used:
[1] = ATG_CRE_CIS: Attagene CIS-FACTORIAL HepG2 Assay for human cAMP Responsive Element (CRE) binding protein 3 (AID 2282926); conditions: HepG2 CRE cis-reporter, Attagene multiplexed mRNA; actives raise or lower the signal
Procedure, shortened: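 Capillary electrophoresis of 6-FAM-labelled, HpaI-digested PCR products quantified reporter transcripts. These came from HepG2 transiently transfected with cis-element reporters and exposed to test chemicals for 24 hours, with DMSO defining baseline activity.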

[2] = biological target: CCAAT/enhancer-binding protein beta (Homo sapiens) (UniProt P17676); assay: ATG_C_EBP_CIS: Attagene CIS-FACTORIAL HepG2 Assay for human CCAAT/Enhancer Binding Protein (C/EBP) beta (AID 2282927); conditions: HepG2 Attagene cis-factorial transcription factor reporter; actives raise or lower the signal
CCAAT/enhancer-binding protein beta (Homo sapiens), sequence (P17676 whole entry, looked up): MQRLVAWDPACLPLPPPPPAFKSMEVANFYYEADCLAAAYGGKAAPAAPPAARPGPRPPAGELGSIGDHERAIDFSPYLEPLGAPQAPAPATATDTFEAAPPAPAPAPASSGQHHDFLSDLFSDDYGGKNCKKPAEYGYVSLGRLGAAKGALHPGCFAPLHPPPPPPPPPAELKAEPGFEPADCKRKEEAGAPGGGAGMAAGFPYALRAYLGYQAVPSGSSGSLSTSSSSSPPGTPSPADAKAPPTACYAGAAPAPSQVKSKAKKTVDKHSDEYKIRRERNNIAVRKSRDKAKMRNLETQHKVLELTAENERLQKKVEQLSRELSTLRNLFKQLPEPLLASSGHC
Procedure, shortened: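 HepG2 transiently transfected with multiplexed reporter units under cis-regulatory promoters reporting endogenous C/EBPb activity. After 24 h exposure, reporter mRNA assayed by RT-PCR, fluorescent labelling, HpaI digestion and capillary electrophoresis; bidirectional fitting versus DMSO.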

[3] = ATG_CMV_CIS: Attagene CIS-FACTORIAL HepG2 Assay for human CMV (Internal Marker) (AID 2282928); conditions: HepG2 CMV promoter reporter, transcription factor profiling; actives raise or lower the signal;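 note: endpoint acts as a background internal control marker rather than a target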
Procedure, shortened: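 Fluorescence intensity of RT-PCR-derived reporter fragments, resolved by capillary electrophoresis, gives the signal. HepG2 liver cells bearing transfected cis-element reporters were treated 24 h; activity in either direction was fit relative to DMSO-treated controls.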

[4] = ATG_DR4_LXR_CIS: Attagene CIS-FACTORIAL HepG2 Assay for human Liver X Receptor (LXR), DR4 submotif (AID 2282929); conditions: HepG2 Attagene DR4 cis-reporter, mRNA transcription; actives raise or lower the signal
Procedure, shortened: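 Transiently transfected HepG2 liver cells; cis-regulated reporters; 24 h dosing. RT-PCR plus CE read-out of reporter mRNA. DMSO baseline, bidirectional curve fitting.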

[5] = biological target: Aryl hydrocarbon receptor (Homo sapiens) (UniProt P35869); assay: ATG_Ahr_CIS: Attagene CIS-FACTORIAL HepG2 Assay for human Aryl Hydrocarbon Receptor (Ahr) (AID 2282930); conditions: HepG2 AhR cis-factorial reporter transcription; actives raise or lower the signal
Aryl hydrocarbon receptor (Homo sapiens), sequence (P35869 whole entry, looked up): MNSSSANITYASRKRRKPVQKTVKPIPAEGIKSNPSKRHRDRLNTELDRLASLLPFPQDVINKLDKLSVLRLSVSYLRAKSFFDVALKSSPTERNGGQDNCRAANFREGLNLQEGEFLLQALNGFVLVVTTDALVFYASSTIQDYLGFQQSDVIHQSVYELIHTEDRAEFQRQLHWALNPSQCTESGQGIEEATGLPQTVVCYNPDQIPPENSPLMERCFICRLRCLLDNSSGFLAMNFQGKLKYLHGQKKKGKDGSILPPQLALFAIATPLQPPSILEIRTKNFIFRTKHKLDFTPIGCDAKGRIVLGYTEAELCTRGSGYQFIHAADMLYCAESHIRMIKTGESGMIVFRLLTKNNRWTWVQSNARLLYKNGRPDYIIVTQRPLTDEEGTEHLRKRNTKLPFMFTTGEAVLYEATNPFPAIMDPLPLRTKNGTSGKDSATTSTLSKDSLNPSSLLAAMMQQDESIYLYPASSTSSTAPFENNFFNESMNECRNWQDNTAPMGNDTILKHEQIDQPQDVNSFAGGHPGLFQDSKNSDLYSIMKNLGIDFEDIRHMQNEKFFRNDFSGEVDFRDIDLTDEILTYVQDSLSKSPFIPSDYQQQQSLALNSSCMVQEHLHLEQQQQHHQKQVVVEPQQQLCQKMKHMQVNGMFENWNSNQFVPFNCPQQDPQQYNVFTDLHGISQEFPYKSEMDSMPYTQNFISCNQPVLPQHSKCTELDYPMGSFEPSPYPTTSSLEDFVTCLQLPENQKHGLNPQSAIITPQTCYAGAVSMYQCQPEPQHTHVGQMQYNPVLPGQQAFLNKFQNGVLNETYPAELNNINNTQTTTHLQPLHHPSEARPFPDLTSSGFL
Procedure, shortened: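 HepG2 cells transiently transfected with cis-element-driven multiplexed reporter units; endogenous AhR activity read as reporter mRNA 24 h after dosing, via RT-PCR, 6-FAM labelling, HpaI digestion and capillary electrophoresis. Bidirectional fit relative to DMSO.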

[6] = ATG_AP_1_CIS: Attagene CIS-FACTORIAL HepG2 Assay for human Activator Protein 1 (AP-1) (AID 2282931); conditions: HepG2 Attagene cis-factorial AP-1 reporter mRNA; actives raise or lower the signal
Procedure, shortened: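 We transfected HepG2 cells transiently with a set of cis-regulated reporter transcription units, dosed them for 24 h, and quantified reporter mRNA via RT-PCR and capillary electrophoresis, scoring gain or loss of signal relative to DMSO.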

[7] = ATG_AP_2_CIS: Attagene CIS-FACTORIAL HepG2 Assay for human Activator Protein 2 (AP-2) (AID 2282932); conditions: HepG2 AP-2 cis-reporter, Attagene transcription factor profiling; actives raise or lower the signal
Procedure, shortened: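 Read-out: fluorescent reporter mRNA via RT-PCR and capillary electrophoresis, 24 h post-dose in transiently transfected HepG2. Endogenous factors drive cis-promoter reporters; gain or loss of signal fitted bidirectionally against DMSO.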

[8] = ATG_BRE_CIS: Attagene CIS-FACTORIAL HepG2 Assay for human Bone Morphogenetic Protein (BMP) Response Element (BRE) (AID 2282933); conditions: HepG2 BMP response element reporter, Attagene transcription factor profiling; actives raise or lower the signal
Procedure, shortened: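 Endogenous transcription factor activity at a BMP response element was monitored in transfected HepG2 cells 24 h after dosing. Fluorescent RT-PCR products were resolved by capillary electrophoresis, and activity was fitted in both directions versus DMSO.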

[9] = biological target: Retinoic acid receptor alpha (Homo sapiens) (UniProt P10276); assay: ATG_DR5_RAR_CIS: Attagene CIS-FACTORIAL HepG2 Assay for human Retinoic Acid Receptor Alpha (RARE), DR5 submotif (AID 2282934); conditions: HepG2 Attagene cis-factorial RARE DR5 reporter, mRNA; actives raise or lower the signal;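 for AC50: reporter responds to endogenous RAR alpha beta and gamma in HepG2 not RARA alone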
Retinoic acid receptor alpha (Homo sapiens), sequence (P10276 whole entry, looked up): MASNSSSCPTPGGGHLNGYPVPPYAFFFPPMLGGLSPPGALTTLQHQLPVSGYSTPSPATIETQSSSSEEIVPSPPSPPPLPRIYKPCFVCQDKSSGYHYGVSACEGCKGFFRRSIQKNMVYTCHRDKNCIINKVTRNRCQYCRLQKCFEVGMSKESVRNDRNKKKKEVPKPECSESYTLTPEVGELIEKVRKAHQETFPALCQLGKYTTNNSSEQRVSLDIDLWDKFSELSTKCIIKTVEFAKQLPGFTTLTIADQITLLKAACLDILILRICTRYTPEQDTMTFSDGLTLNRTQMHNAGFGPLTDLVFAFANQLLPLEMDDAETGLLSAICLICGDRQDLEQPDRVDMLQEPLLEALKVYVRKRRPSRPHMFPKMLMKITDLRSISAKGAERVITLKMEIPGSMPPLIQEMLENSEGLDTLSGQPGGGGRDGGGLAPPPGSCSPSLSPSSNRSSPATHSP
Procedure, shortened: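 HepG2 cells transiently transfected with multiplexed reporter units; DR5 cis-element drives reporter through endogenous transcription factors. After 24 h dosing, reporter mRNA quantified by RT-PCR, fluorescent labeling, HpaI digestion and capillary electrophoresis; bidirectional fitting versus DMSO.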

[10] = biological target: Transcription factor E2F1 (Homo sapiens) (UniProt Q01094); assay: ATG_E2F_CIS: Attagene CIS-FACTORIAL HepG2 Assay for human E2F Transcription Factor 1 (AID 2282935); conditions: HepG2 Attagene cis-reporter, E2F reporter RNA transcripts; actives raise or lower the signal
Transcription factor E2F1 (Homo sapiens), sequence (Q01094 whole entry, looked up): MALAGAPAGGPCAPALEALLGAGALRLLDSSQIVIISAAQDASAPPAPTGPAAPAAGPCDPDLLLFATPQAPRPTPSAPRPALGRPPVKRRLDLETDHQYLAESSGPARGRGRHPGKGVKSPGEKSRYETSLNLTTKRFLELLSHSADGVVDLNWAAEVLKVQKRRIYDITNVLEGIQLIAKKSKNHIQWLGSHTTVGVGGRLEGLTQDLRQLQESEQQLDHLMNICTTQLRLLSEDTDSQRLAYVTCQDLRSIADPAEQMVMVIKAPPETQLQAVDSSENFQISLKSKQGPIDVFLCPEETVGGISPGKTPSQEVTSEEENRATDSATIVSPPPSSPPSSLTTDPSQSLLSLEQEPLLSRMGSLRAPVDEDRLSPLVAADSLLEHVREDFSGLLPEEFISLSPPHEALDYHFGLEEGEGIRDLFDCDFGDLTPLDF
Procedure, shortened: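 Transient MRTU transfection of HepG2; 24 h compound exposure; RNA → oligo(dT) RT → PCR → FAM label → HpaI cut → CE fluorescence. Gain/loss of signal fit against DMSO.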

Measured: AC50

Cc1cc(S(=O)(=O)O)ccc1N=Nc1c(O)ccc2ccccc12
active: [5] 2.32 µM
inactive: all other assays above

CC(C)OCCO
inactive: all assays above

OC[C@H]1O[C@@H]2O[C@H]3[C@H](O)[C@@H](O)[C@@H](O[C@H]4[C@H](O)[C@@H](O)[C@@H](O[C@H]5[C@H](O)[C@@H](O)[C@@H](O[C@H]6[C@H](O)[C@@H](O)[C@@H](O[C@H]7[C@H](O)[C@@H](O)[C@@H](O[C@H]8[C@H](O)[C@@H](O)[C@@H](O[C@H]9[C@H](O)[C@@H](O)[C@@H](O[C@H]1[C@H](O)[C@H]2O)O[C@@H]9CO)O[C@@H]8CO)O[C@@H]7CO)O[C@@H]6CO)O[C@@H]5CO)O[C@@H]4CO)O[C@@H]3CO
inactive: all assays above

C=CCCCCCCCCCC
inactive: all assays above

CC(=O)O[C@H]1C[C@@H]2CC[C@@]1(C)C2(C)C
inactive: all assays above

CCc1cc(Cc2cc(CC)cc(C(C)(C)C)c2O)c(O)c(C(C)(C)C)c1
active: [1] 19.1 µM | [4] 14.8 µM | [6] 9.51 µM | [8] 4.81 µM | [9] 2.28 µM
inactive: all other assays above

CC(C)(C)C1=CC(=O)C(C(C)(C)C)=CC1=O
active: [3] 87.6 µM | [4] 50 µM | [9] 26.8 µM
inactive: all other assays above

O=C(CC(=O)c1ccccc1)c1ccccc1
active: [1] 51.1 µM | [2] 70.4 µM | [3] 47.2 µM | [5] 25.9 µM | [6] 80.1 µM | [9] 62.5 µM
inactive: [4] | [7] | [8] | [10]

NCC1CCCC(CN)C1 (stereo not given)
inactive: all assays above

CCC(=O)OCCOc1ccccc1
inactive: all assays above

CC(C=O)Cc1ccc(C(C)(C)C)cc1 (stereo not given)
inactive: all assays above

CCCCCCCC/C=C\CCCCCCCC(=O)OCC
inactive: all assays above

CCC1(C)NC(=O)NC1=O (stereo not given)
inactive: all assays above

CC1(C)COCN1
inactive: all assays above

CC[N+](C)(CC)CC
inactive: all assays above

C=C(C)C(=O)OCCOCCOCCOCCOC(=O)C(=C)C
inactive: all assays above

O=C1CCCC=CCCCCCCCCCC1
active: [3] 44.1 µM | [4] 33.4 µM | [6] 50.3 µM
inactive: all other assays above

CC1(C)O[C@@H]2C[C@H]3[C@@H]4CCC5=CC(=O)C=C[C@]5(C)[C@@]4(F)[C@@H](O)C[C@]3(C)[C@]2(C(=O)CO)O1
active: [5] 0.082 µM
inactive: all other assays above

O=C(O)CCCCCCCCCCCC(=O)O
inactive: all assays above

OCC#CCO
inactive: all assays above

COC(=O)Nc1ccc(Cl)c(Cl)c1
active: [3] 24 µM | [4] 26.2 µM | [5] 55.7 µM | [6] 172 µM
inactive: all other assays above

ON=C1CCCCC1
inactive: all assays above

C=C[Si]1(C)O[Si](C)(C=C)O[Si](C)(C=C)O[Si](C)(C=C)O1 (stereo not given)
active: [3] 51.7 µM | [4] 4.46 µM | [6] 36.1 µM
inactive: all other assays above

NC(=S)NNC(N)=S
inactive: all assays above

CCCCCCCCSCCO
active: [1] 100 µM | [2] 100 µM | [3] 100 µM | [4] 148 µM
inactive: all other assays above

CC(=O)OCCCc1ccccc1
inactive: all assays above

COc1cc([C@@H]2c3cc4c(cc3[C@@H](O[C@@H]3O[C@@H]5CO[C@@H](C)O[C@H]5[C@H](O)[C@H]3O)[C@H]3COC(=O)[C@H]23)OCO4)cc(OC)c1O
inactive: all assays above

CCCCCCC(=O)c1ccccc1
active: [6] 154 µM | [9] 101 µM
inactive: all other assays above

Cc1ccc(OC(=O)c2ccccc2O)cc1
active: [6] 122 µM
inactive: all other assays above

CC(C)NCC(O)COc1ccc(CC(N)=O)cc1 (stereo not given)
inactive: all assays above

O=CCc1ccccc1
inactive: all assays above

N[C@@H](Cc1cc(I)c(Oc2cc(I)c(O)c(I)c2)c(I)c1)C(=O)O
active: [5] 3.62 µM
inactive: all other assays above

OC[C@H]1O[C@@H](Oc2ccc(O)cc2)[C@H](O)[C@@H](O)[C@@H]1O
inactive: all assays above

c1ccc2cc(Nc3ccc(Nc4ccc5ccccc5c4)cc3)ccc2c1
active: [5] 4 µM
inactive: all other assays above

O=C(c1ccccc1)C(O)c1ccccc1 (stereo not given)
inactive: all assays above

C=CCN(CC=C)CC=C
inactive: all assays above

CN1C(=O)c2ccccc2C1=O
inactive: all assays above

CS(=O)(=O)c1ccc(Cl)cc1
inactive: all assays above

Cc1[nH]c(=O)c(C#N)cc1-c1ccncc1
active: [3] 24.3 µM | [4] 26.6 µM
inactive: all other assays above

OCC(O)c1ccccc1 (stereo not given)
inactive: all assays above

CCOc1ccc(NC(=O)CC(C)O)cc1 (stereo not given)
inactive: all assays above

C=CC(C)(O)CCC=C(C)C (stereo not given)
inactive: all assays above

Nc1ccccc1[N+](=O)[O-]
inactive: all assays above

c1ccc(CN(Cc2ccccc2)Cc2ccccc2)cc1
active: [4] 18.4 µM
inactive: all other assays above

O=Cc1ccccc1S(=O)(=O)O
inactive: all assays above

COS(=O)(=O)O
inactive: all assays above

C=Cc1ccc(C)cc1
inactive: all assays above

CCCCCCCCCCCC(=O)OC[C@@H](O)[C@H]1OC[C@H](O)[C@H]1O
inactive: all assays above
